The supplement of paper PMC8728848
The entries come from a sample that favours the strongest signals as a whole.

Tests used:
Assay in all cases: glycan array binding signal (z-score within array); higher = stronger binding
Conditions in all cases: glycan notation: IUPAC condensed, linker removed
[1] = biological target: Gal(b1-4)GlcNAc(b1-3)Gal(b1-4)GlcNAc(b1-6)[Gal(b1-3)]GalNAc
Procedure, shortened: (§1)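 Glycan array binding is given as a within-array Z-score, which can be read as non-binding when negative. The arrays, 3228 of them, came from the Consortium for Functional Glycomics database and were retained only where the protein sequence was available. Z-scores were averaged across arrays of the same protein sequence at different concentrations or buffers and across linkers.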

[2] = biological target: Gal(b1-4)GlcNAc(b1-3)[Gal(b1-4)GlcNAc(b1-6)]GalNAc
Procedure, shortened: as §1

[3] = biological target: Gal(b1-4)GlcNAc(b1-6)[Gal(b1-3)]GalNAc
Procedure, shortened: as §1

Gal6S(b1-3)GlcNAc6S = biological target: Gal6S(b1-3)GlcNAc6S
Procedure, shortened: as §1

GalNAc(a1-3)Gal = biological target: GalNAc(a1-3)Gal
Procedure, shortened: as §1

GalNAc(a1-3)GalNAc = biological target: GalNAc(a1-3)GalNAc
Procedure, shortened: as §1

[4] = biological target: GalNAc(a1-3)GalNAc(a1-3)Gal(a1-4)Gal(b1-4)GlcNAc
Procedure, shortened: as §1

[5] = biological target: GalNAc(a1-3)GalNAc(b1-3)Gal(a1-4)Gal(b1-4)Glc
Procedure, shortened: as §1

GalNAc(b1-3)GalNAc = biological target: GalNAc(b1-3)GalNAc
Procedure, shortened: as §1

[6] = biological target: GlcA3S(b1-3)Gal(b1-4)GlcNAc(b1-3)Gal(b1-4)Glc
Procedure, shortened: as §1

[7] = biological target: GlcNAc(b1-2)Man(a1-3)[GlcNAc(b1-4)][GlcNAc(b1-2)Man(a1-6)]Man(b1-4)GlcNAc(b1-4)[Fuc(a1-6)]GlcNAc
Procedure, shortened: as §1

[8] = biological target: GlcNAc(b1-4)GlcNAc(b1-4)GlcNAc(b1-4)GlcNAc(b1-4)GlcNAc
Procedure, shortened: as §1

[9] = biological target: GlcNAc(b1-6)Gal(b1-4)GlcNAc
Procedure, shortened: as §1

GlcNAc3Prop(b1-4)GlcNAc = biological target: GlcNAc3Prop(b1-4)GlcNAc
Procedure, shortened: as §1

Kdn(a2-6)Gal(b1-4)GlcNAc = biological target: Kdn(a2-6)Gal(b1-4)GlcNAc
Procedure, shortened: as §1

[10] = biological target: Man(a1-2)Man(a1-3)[Man(a1-2)Man(a1-6)]Man
Procedure, shortened: as §1

[11] = biological target: Neu5Ac(a2-3)Gal(b1-3)GalNAc6S
Procedure, shortened: as §1

[12] = biological target: Neu5Ac(a2-3)Gal(b1-3)GlcNAc(b1-2)Man(a1-3)[Neu5Ac(a2-3)Gal(b1-3)GlcNAc(b1-2)Man(a1-6)]Man(b1-4)GlcNAc(b1-4)GlcNAc
Procedure, shortened: as §1

[13] = biological target: Neu5Ac(a2-3)Gal(b1-3)GlcNAc6S
Procedure, shortened: as §1

[14] = biological target: Neu5Ac(a2-3)Gal(b1-3)[Fuc(a1-4)]GlcNAc(b1-3)Gal(b1-4)[Fuc(a1-3)]GlcNAc
Procedure, shortened: as §1

[15] = biological target: Neu5Ac(a2-3)Gal(b1-4)GlcNAc(b1-2)Man
Procedure, shortened: as §1

[16] = biological target: Neu5Ac(a2-3)Gal(b1-4)GlcNAc(b1-2)[Neu5Ac(a2-3)Gal(b1-4)GlcNAc(b1-6)]Man(a1-6)[Neu5Ac(a2-3)Gal(b1-4)GlcNAc(b1-2)Man(a1-3)][GlcNAc(b1-4)]Man(b1-4)GlcNAc(b1-4)GlcNAc
Procedure, shortened: as §1

[17] = biological target: Neu5Ac(a2-3)Gal(b1-4)[Fuc(a1-3)]GlcNAc(b1-3)Gal(b1-4)GlcNAc
Procedure, shortened: as §1

[18] = biological target: Neu5Ac(a2-3)Gal6S(b1-4)GlcNAc
Procedure, shortened: as §1

[19] = biological target: Neu5Ac(a2-3)[Neu5Ac(a2-6)]GalNAc
Procedure, shortened: as §1

[20] = biological target: Neu5Ac(a2-6)Gal(b1-4)GlcNAc(b1-3)Gal(b1-4)GlcNAc(b1-2)Man(a1-3)[Neu5Ac(a2-6)Gal(b1-4)GlcNAc(b1-3)Gal(b1-4)GlcNAc(b1-2)Man(a1-6)]GalNAc
Procedure, shortened: as §1

[21] = biological target: Neu5Ac(a2-6)GalNAc(b1-4)GlcNAc6S
Procedure, shortened: as §1

[22] = biological target: Neu5Ac(a2-6)GlcNAc(b1-4)GlcNAc
Procedure, shortened: as §1

[23] = biological target: Neu5Ac(a2-8)Neu5Ac(a2-3)Gal(b1-4)GlcNAc
Procedure, shortened: as §1

B1: HPA (Helix pomatia), Q2F1K8 (protein)
chain: MQAFYSGLLLLCVVAFAAAQRVQSGKIDCGNDAGWAKVPSDDPGRDNTRELAKNITFASPYCRPPVVLLSITQLDVEQSQNLRVIARLYSVSPTGFKASCYTWHNTKVYSMSISWISIENY
glycan array binding signal (z-score) [1]: 0.365 | glycan array binding signal (z-score) [2]: -0.304 | glycan array binding signal (z-score) [3]: -0.255 | glycan array binding signal (z-score) (Gal6S(b1-3)GlcNAc6S): -0.301 | glycan array binding signal (z-score) (GalNAc(a1-3)Gal): 2.85 | glycan array binding signal (z-score) (GalNAc(a1-3)GalNAc): 3.28 | glycan array binding signal (z-score) [4]: 3.71 | glycan array binding signal (z-score) [5]: 7.34 | glycan array binding signal (z-score) (GalNAc(b1-3)GalNAc): 0.839 | glycan array binding signal (z-score) [6]: -0.351 | glycan array binding signal (z-score) [7]: -0.214 | glycan array binding signal (z-score) [8]: -0.314 | glycan array binding signal (z-score) [9]: -0.35 | glycan array binding signal (z-score) (GlcNAc3Prop(b1-4)GlcNAc): -0.979 | glycan array binding signal (z-score) (Kdn(a2-6)Gal(b1-4)GlcNAc): -0.242 | glycan array binding signal (z-score) [10]: -0.231 | glycan array binding signal (z-score) [11]: -0.272 | glycan array binding signal (z-score) [12]: -0.195 | glycan array binding signal (z-score) [13]: -0.281 | glycan array binding signal (z-score) [14]: -0.105 | glycan array binding signal (z-score) [15]: -0.116 | glycan array binding signal (z-score) [16]: -0.361 | glycan array binding signal (z-score) [17]: 0.04 | glycan array binding signal (z-score) [18]: -0.242 | glycan array binding signal (z-score) [19]: -0.294 | glycan array binding signal (z-score) [20]: 0.201 | glycan array binding signal (z-score) [21]: -0.275 | glycan array binding signal (z-score) [22]: -0.359 | glycan array binding signal (z-score) [23]: -0.323
